# Laboratory results reported in PubChem BioAssay (Tox21).
# Inconclusive results are not listed. Unmarked numbers belong to inactive results. Calls follow the shape of the dose curve; as a rule, active = well fitted cell-killing curve with a large enough effect in the repeat runs; inconclusive = weak or mixed curves, or effect the other way; inactive = flat fitted curve, though single readings scatter.
# Experiment: qHTS assay to identify small molecule agonists of the androgen receptor (AR) signaling pathway in the presence of an antagonist - cell viability counter screen (AID 1259379); also: nearly all actives have a fitted effect of over 25% in size
# Details: MDA-kb2 viability, CellTiter-Fluor, 16 h; series mostly up to 92.4 µM; activity change, negative = cytotoxicity: at the top concentration
# From the text: National Center for Advancing Translational Sciences [NCATS]
# NIH Chemical Genomics Center [NCGC]
# U.S. Environmental Protection Agency [EPA]
# National Institutes of Environmental Health Sciences [NIEHS]
# National Toxicology Program [NTP]
# U.S. Food and Drug Administration [FDA]
# Androgen receptor (AR) is an important member of nuclear receptor family. Its signaling plays a critical role in AR-dependent prostate cancer and other androgen related diseases. Considerable attention has been given in the past decades to develop methods to study and screen for the environmental chemicals that have the potential to interfere with metabolic homeostasis, reproduction, developmental and behavioral functions. Therefore AR binding assay for screening against androgen agonists and antagonists can be used to identify potential endocrine disruptors.
# MDA-kb2 cells (from ATCC, deposited by Wilson et al.) are human breast carcinoma cells that were stably transfected with a luciferase reporter gene under control of the MMTV promoter that contains response elements for both androgen receptor (AR) and glucocorticoid receptor (GR). This particular screening for measuring luciferase reporter gene activity using MDA-kb2 cells against Tox21 10K library compounds is a confirmation study on agonist mode screening in the presence of AR-antagonist compound (Nilutamide) at 3.0uM final concentration. The cytotoxicity of the compounds was tested in parallel by measuring the cell viability using CellTiter-Fluor assay system (Promega, Madison, WI) in the same wells.
# Tox21 Assay Protocol Summary:
# MDA-kb2 cells (cells cultured without CO2) were dispensed at 3,000 cells/well in 4uL of culture medium into white wall/solid-bottom 1536-well plates (Corning Life Sciences, Corning, NY) using a Multidrop Combi (Thermo Fisher Scientific Inc., Waltham, MA) dispenser. The assay plates were incubated at 37C and 0% CO2 for 5hr. One uL of 3.0uM (final concentration) Nilutamide or assay buffer was added using two separate tips of Flying Reagent Dispenser (FRD, Aurora Discovery, San Diego, CA). Then 23nL of compounds dissolved in DMSO at 15 concentrations and positive controls were transferred to the assay plates using a Pintool station (Wako, San Diego, CA). The assay plates were incubated at 37C and 0% CO2 for 16 hr. After 15hr incubation at 37C, 1uL/well CellTiter-Fluor reagent (Promega Corporation) was added to each well of the assay plates using FRD. After 1hr incubation at 37C and 0% CO2, the fluorescence signal was measured using a ViewLux plate reader (PerkinElmer, Shelton, CT).
# % is scaled to controls: 0 for no effect and ±100 for the full control effect.
row,Compound,"activity change, negative = cytotoxicity"
1,CCCCCC(=O)CC,1.13%
2,CCOC(=O)CN1CCCC1=O,1.02% [at 42.5 µM]
3,CCCCCCCC(=O)N(C)C,0.454%
4,O=Cc1ccc(C(=O)O)cc1,0.623%
5,COC(=O)/C=C(\C)CCC=C(C)C,0.534%
6,CC1(C)S[C@@H]2[C@H](NC(=O)Cc3ccccc3)C(=O)N2[C@H]1C(=O)O (tested in a mixture with another compound),-1.12% [at 42.5 µM]
7,N[C@H]1C(O)O[C@H](CO)[C@@H](O)[C@@H]1O (stereo not given in full),4.48% [at 42.5 µM]
8,COC(=O)c1ccc(C(=O)O)cc1,-1.43%
9,CCN(CC)CC(=O)Oc1ccc(NC(C)=O)cc1,-3.98% [at 42.5 µM]
10,C[C@H]1COc2c(C3(N)CC3)c(F)cc3c(=O)c(C(=O)O)cn1c23,1.75% [at 42.5 µM]
11,CCCCOCCCC,-3.33%
12,COc1ccc(Cl)cc1C,-2.44%
13,Cc1ccc(OC(=O)CC(C)C)cc1,-0.73%
14,C[C@@H]1CC[C@@]2(OC1)O[C@H]1C[C@H]3[C@@H]4CC[C@H]5C[C@@H](O)CC[C@]5(C)[C@H]4CC(=O)[C@]3(C)[C@H]1[C@@H]2C,0.258% [at 8.39 µM]
15,CCOC(=O)[C@H](CCc1ccccc1)N[C@H]1CS[C@H](c2cccs2)CN(CC(=O)O)C1=O,1.39% [at 42.5 µM]
16,CCCC(C)C(O)CC (stereo not given),2.92%
17,CCN1CCN(C(=O)N[C@@H](C(=O)N[C@@H]2C(=O)N3C(C(=O)O)=C(CSc4nnnn4C)CS[C@H]23)c2ccc(O)cc2)C(=O)C1=O,-0.725% [at 42.5 µM]
18,COC(=O)c1c(C)cc(O)c(C)c1O,4.24%
19,CCCOc1ccc(C(=O)OCCN(CC)CC)cc1N,0.495% [at 42.5 µM]
20,CSC(=O)c1cccc2nnsc12,-0.0512%

row,Compound,"activity change, negative = cytotoxicity"
1,C=CC(C)(CCC=C(C)C)OC(=O)C(C)C (stereo not given),2.44%
2,O=S(=O)(O)c1ccc(Cl)cc1,0.611%
3,CCCCCCCCCCCCCCCCN(C)C,0.395% [at 8.39 µM]
4,O=C(CCBr)N1CCN(C(=O)CCBr)CC1,-0.865% [at 42.5 µM]
5,N=C(N)N,2.46% [at 42.5 µM]
6,CC(=O)OC/C=C(/C)CCC=C(C)C,-1.27%
7,CCCCCCC(O)CO (stereo not given),-1.56%
8,CCCC[O][Al]([O]CCCC)[O]CCCC,-1.11%
9,NNC(=O)CCCCC(=O)NN,1.67%
10,CC(C)C(C)C,1.04%
11,Cc1ccc2cccnc2c1,-0.462%
12,N=C(N)N1CCc2ccccc2C1,0.84% [at 8.39 µM]
13,Cc1ccc(O)c(C(=O)c2ccccc2)c1,1.05%
14,O=C(O)Cc1c(Cl)ccc(Cl)c1Cl,1.27%
15,C[C@@H]1CCC[C@H](C)N1CCCC(O)(c1ccccc1)c1ccccn1 (stereo not given in full),1.58% [at 42.5 µM]
16,Cc1nnc(C(=O)NC(C)(C)c2nc(C(=O)NCc3ccc(F)cc3)c(O)c(=O)n2C)o1,0.716% [at 42.5 µM]
17,O=C(OOC(=O)c1ccccc1)c1ccccc1,2.07% [at 42.5 µM]
18,C=CC(=O)CC,-0.161%
19,CC(C)c1cc(C(C)C)cc(C(C)C)c1,-0.123%
20,CC(C)(O)CCCC1=CCC(C=O)CC1 (stereo not given),1.59%
